From PubChem BioAssay come the findings set out here.

For assay [1], the system named is Wnt5a (protein binding on small-molecule microarray). The assay is described as follows: small molecules binding Wnt5a protein – biophysical, small-molecule microarray, 635/667 nm fluorescence, primary screen (AID 1142).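 Note: fluorescence read at 667 nm with signal to noise per printed feature.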 The conditions noted are these: 635 nm fluorescence, higher = more signal.
Assay [2] in a line: ATP-based viability of Huh7 replicon cells – cell-based, CellTiter-Glo luminescence, basal, 48 h, cytotoxicity control for HCV replication inhibitor project, primary screen (AID 1143).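 Note: Huh7 hepatoma cells carrying a hepatitis C replication reporter with no stimulus; test concentration not given here.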 The conditions noted are these: Huh7 HCV replicon, CellTiter-Glo luminescence, 48 h, higher = more signal, called active from +8 up or from −8 down unless noted.
A short description of assay [3]: Pseudomonas biofilm growth suppression – PAO1 strain, BacTiter-Glo luminescence, LB-PBS, primary screen (AID 1144). The conditions noted are these: P. aeruginosa PAO1 biofilm, 12 h, higher = more signal.
Assay [4] in a line: basal CRE-LacZ reporter activity in PC12 – cell-based, unstimulated, primary screen (AID 1145). The conditions noted are these: no forskolin, luminescence, 4.5 h; higher = more signal, called active from +8 up or from −8 down unless noted.
Assay [5] in a line: forskolin-driven CRE-LacZ activity in PC12 – cell-based, CRE-LacZ reporter, forskolin-stimulated, primary screen (AID 1146).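 Note: PC12 cells with 6xCRE LacZ reporter stimulated by forskolin 10 µM; beta-galactosidase reporter signal reflecting CREB driven transcription.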 The conditions noted are these: luminescence, 4.5 h; higher = more signal, called active from +8 up or from −8 down unless noted.
The target of assay [6] is Streptavidin (Streptomyces avidinii) (UniProt P22629). The assay is described as follows: compounds binding control protein streptavidin – biophysical, small-molecule microarray, 635/667 nm fluorescence, artefact control for SMM compound annotation, primary screen (AID 1147).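 Note: signal reflects streptavidin binding to arrayed compounds as a control protein.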 The conditions noted are these: higher = more signal.
The nature of assay [7]: probe aInhba binding on compound microarray – biochemical, small-molecule microarray, 635/667 nm fluorescence, primary screen (AID 1148).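 Note: score merges 667nm spot fluorescence with signal-to-noise for antibody binding to printed compounds.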 The conditions noted are these: higher = more signal; small-molecule microarray, probe aInhba, fluorescence unless noted.
Assay [8] has as its target Torsin-1A (Homo sapiens) (UniProt O14656). The experiment in a line: TOR1A wild-type binding on microarray – cell lysate, small-molecule microarray, lysate, 635/667 nm, primary screen (AID 1149). The conditions noted are these: COS7 hTOR1A-WT lysate, 635 nm fluorescence, higher = more signal.
Assay [9] shares this target. The assay is described as follows: torsin A mutant lysate binding on microarrays – cell lysate, small-molecule microarray, COS7 lysate, 635/667 nm fluorescence, primary screen (AID 1150).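 Note: score pools 667 nm emission and signal to noise measuring lysate protein binding.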 The conditions noted are these: COS7 hTOR1A mutant lysate, 635 nm fluorescence, higher = more signal.
Assay [10] deals with Sonic hedgehog protein (Shh). The assay is described as follows: Sonic hedgehog microarray binding compounds – biochemical, small-molecule microarray, 635/667 nm fluorescence, primary screen (AID 1151).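 Note: Shh protein binding to compounds spotted on small-molecule microarray slides; score combines spot fluorescence intensity with signal-to-noise across triplicate slides.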 The conditions noted are these: 635 nm fluorescence, higher = more signal.
Assay [11] in a line: optical density shifts of acrAB sulA E. coli – strain DRC41, OD650, 48 h, E. coli filamentation inducer project, primary screen (AID 1152).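 Note: E. coli MC1000 strain DRC41 lacking acrAB efflux pump and sulA.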 The conditions noted are these: higher = more signal, called active from +8 up or from −8 down unless noted.
The nature of assay [12]: probe aLefty1 binding on compound microarray – biochemical, small-molecule microarray, 635/667 nm fluorescence, primary screen (AID 1153).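 Note: score merges spot fluorescence with signal-to-noise ratio from the scanned slide images.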 The conditions noted are these: higher = more signal; small-molecule microarray, probe aLefty1, fluorescence unless noted.
A short description of assay [13]: plasmodial surface anion channel blockers, osmotic lysis – cell-based, P. falciparum Indochina, OD700, 1 h, primary screen (AID 1154). The conditions noted are these: P. falciparum Indochina infected RBC osmotic lysis; higher = more signal, called active from +8 up or from −8 down unless noted.
Assay [14] in a line: plasmodial surface anion channel blockers, osmotic lysis – cell-based, P. falciparum Indochina, OD700, 2 h, primary screen (AID 1155).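 Note: lysis reports solute entry through the parasite surface anion channel PSAC.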 The conditions noted are these: P. falciparum Indochina infected erythrocytes; higher = more signal, called active from +8 up or from −8 down unless noted.
Assay [15] in a line: changes in parasitized red cell lysis, either direction – P. falciparum Indochina, OD700, 3 h, PSAC antagonist project, primary screen (AID 1156). The conditions noted are these: P. falciparum-infected erythrocytes, osmotic lysis; higher = more signal, called active from +8 up or from −8 down unless noted.
The nature of assay [16]: plasmodial surface anion channel blockers, osmotic lysis – cell-based, P. falciparum Indochina, OD700, 18 h, primary screen (AID 1157). The conditions noted are these: P. falciparum Indochina infected erythrocytes, osmotic lysis OD700, 18 h; higher = more signal, called active from +8 up or from −8 down unless noted.
The nature of assay [17]: S6 kinase pathway phospho-S6 level changes – cell-based, A549, cytoblot, luminescence, serum-stimulated, primary screen (AID 1158).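 Note: serum-stimulated A549 lung adenocarcinoma cells; signal is phosphorylated S6 detected by cytoblot immunostaining with HRP secondary.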 The conditions noted are these: 5 h, higher = more signal.
Assay [18] has as its target NADPH oxidase 2 (Homo sapiens) (UniProt P04839). The assay is described as follows: compounds shifting NOX2 Amplex Red fluorescence – cell-based, HEK293-NOX2, PMA-stimulated, NOX inhibitor project, primary screen (AID 1159). Note: test concentration not given here. The conditions noted are these: 45 min; higher = more signal, called active from +8 up or from −8 down unless noted.
In assay [19] the target is NADPH oxidase 4 (Homo sapiens) (UniProt Q9NPH5). The experiment in a line: compounds shifting NOX4 Amplex Red fluorescence – cell-based, HEK293-NOX4, tetracycline-induced, NOX inhibitor project, primary screen (AID 1160). The conditions noted are these: HEK293-NOX4, Amplex Red H2O2 fluorescence, 45 min; higher = more signal, called active from +8 up or from −8 down unless noted.

In assay [20] the target is NADPH oxidase 5 (Homo sapiens) (UniProt Q96PH1). The experiment in a line: compounds shifting NOX5 Amplex Red fluorescence – cell-based, HEK293-NOX5, NOX inhibitor project, primary screen (AID 1161). The conditions noted are these: HEK293-NOX5, ionomycin, 45 min, higher = more signal.

Molecules are shown by their SMILES. Active and inactive are the calls of the source. Unless noted, the rule behind the calls is not given here.

NADPH oxidase 5 (Homo sapiens), sequence (Q96PH1 whole entry, looked up): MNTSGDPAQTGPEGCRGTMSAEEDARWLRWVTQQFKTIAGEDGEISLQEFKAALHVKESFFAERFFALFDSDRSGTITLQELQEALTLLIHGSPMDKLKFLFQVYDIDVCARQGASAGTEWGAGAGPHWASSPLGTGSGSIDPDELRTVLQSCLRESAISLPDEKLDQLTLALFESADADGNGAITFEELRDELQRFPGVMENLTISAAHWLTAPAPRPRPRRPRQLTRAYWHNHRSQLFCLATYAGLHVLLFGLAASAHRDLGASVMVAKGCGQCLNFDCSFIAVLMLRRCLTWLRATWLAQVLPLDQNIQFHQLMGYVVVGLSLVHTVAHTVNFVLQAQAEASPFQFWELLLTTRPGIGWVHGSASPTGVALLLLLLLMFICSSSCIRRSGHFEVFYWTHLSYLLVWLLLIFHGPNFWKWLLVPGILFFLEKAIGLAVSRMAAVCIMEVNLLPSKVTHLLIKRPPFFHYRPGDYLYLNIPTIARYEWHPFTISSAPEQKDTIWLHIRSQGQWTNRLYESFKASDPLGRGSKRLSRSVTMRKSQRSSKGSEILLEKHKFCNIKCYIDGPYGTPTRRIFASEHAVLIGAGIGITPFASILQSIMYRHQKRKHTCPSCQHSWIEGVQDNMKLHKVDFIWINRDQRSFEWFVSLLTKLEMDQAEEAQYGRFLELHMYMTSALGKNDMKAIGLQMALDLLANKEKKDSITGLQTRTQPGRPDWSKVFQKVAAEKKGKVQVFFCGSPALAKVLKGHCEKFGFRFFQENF
Streptavidin (Streptomyces avidinii), sequence (P22629 whole entry, looked up): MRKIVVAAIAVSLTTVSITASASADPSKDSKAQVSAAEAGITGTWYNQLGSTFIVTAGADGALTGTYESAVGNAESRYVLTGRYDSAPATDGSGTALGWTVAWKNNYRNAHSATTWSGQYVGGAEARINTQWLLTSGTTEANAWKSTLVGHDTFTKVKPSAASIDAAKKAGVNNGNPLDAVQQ
NADPH oxidase 4 (Homo sapiens), sequence (Q9NPH5 whole entry, looked up): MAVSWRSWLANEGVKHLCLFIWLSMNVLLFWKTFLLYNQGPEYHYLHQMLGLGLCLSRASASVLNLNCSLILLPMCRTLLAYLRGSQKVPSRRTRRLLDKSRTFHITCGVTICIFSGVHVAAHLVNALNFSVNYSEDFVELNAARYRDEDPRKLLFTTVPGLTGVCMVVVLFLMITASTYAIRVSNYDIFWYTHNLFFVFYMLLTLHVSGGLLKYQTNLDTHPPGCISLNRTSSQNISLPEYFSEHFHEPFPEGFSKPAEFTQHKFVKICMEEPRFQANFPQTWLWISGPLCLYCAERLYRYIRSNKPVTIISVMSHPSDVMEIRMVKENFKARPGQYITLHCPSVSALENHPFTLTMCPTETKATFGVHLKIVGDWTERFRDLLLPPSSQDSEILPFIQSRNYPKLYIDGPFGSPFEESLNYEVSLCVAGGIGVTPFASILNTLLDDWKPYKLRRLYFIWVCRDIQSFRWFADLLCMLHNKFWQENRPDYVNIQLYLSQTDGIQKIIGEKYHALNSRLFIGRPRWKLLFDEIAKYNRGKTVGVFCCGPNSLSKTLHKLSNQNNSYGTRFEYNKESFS
NADPH oxidase 2 (Homo sapiens), sequence (P04839 whole entry, looked up): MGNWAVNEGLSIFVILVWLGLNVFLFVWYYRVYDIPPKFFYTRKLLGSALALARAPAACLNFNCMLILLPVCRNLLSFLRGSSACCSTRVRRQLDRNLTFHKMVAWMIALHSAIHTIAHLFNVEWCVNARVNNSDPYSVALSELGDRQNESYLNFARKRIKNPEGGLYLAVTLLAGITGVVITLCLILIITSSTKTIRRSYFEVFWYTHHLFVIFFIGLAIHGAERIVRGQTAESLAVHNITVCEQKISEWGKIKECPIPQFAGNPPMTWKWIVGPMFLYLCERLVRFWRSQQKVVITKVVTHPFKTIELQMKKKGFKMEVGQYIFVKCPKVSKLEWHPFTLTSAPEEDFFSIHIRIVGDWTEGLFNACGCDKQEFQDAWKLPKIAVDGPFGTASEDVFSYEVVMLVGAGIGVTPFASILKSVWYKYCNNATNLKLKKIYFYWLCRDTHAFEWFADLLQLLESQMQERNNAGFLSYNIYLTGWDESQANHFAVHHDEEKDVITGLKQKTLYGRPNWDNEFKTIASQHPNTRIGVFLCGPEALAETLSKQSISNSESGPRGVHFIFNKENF
Torsin-1A (Homo sapiens), sequence (O14656 whole entry, looked up): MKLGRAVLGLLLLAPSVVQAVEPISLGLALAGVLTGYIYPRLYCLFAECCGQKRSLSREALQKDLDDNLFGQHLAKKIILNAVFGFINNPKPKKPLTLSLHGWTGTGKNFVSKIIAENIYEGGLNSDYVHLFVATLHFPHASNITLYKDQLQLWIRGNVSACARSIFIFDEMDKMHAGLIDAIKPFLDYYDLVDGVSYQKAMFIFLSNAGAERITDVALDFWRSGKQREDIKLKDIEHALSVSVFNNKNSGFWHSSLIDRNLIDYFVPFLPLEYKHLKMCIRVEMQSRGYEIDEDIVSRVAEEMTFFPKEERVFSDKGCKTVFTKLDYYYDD

Regarding `COC(=O)[C@H]1C(=O)c2ccccc2O[C@@](C(=O)OC)(c2ccccc2)[C@@H]1c1ccccc1`, the composite z-score in assay [1] is 0.107; in [6], -0.37; in [7], 0.177; with Torsin-1A (Homo sapiens) [8], 0.0049; with Torsin-1A (Homo sapiens) [9] it was 0.0856; in [10], 0.0053. In assay [12], the composite z-score is -0.199. The z-score in assay [2] is -1.35 (inactive); in [3], 0.352 (inactive); in assay [4], -0.523 (inactive); in assay [5], 1.24 (inactive); in assay [11] it was 0.0473 (inactive); in assay [13], 0.251 (inactive). Besides, the z-score in [14] was -0.528 (inactive); in assay [15], -0.591 (inactive); in assay [16], -0.56 (inactive); in assay [17], -0.651; in assay [18], 1.19 (inactive); in assay [19] it was 0.752 (inactive). Further, the z-score in assay [20] turned out to be 0.627.

Turning to `O=P(c1ccccc1)(c1ccccc1)N1CC2(CC2)CC(O)(c2ccccc2)C1` (stereo not given), the composite z-score is 0.323 in assay [1]; 0.386 in assay [6]; 0.309 in assay [7]; -0.316 with Torsin-1A (Homo sapiens) [8]; -0.276 in the assay with Torsin-1A (Homo sapiens) [9]; -1.05 in assay [10]. Further, the composite z-score in [12] turned out to be 0.276. The z-score was -1.55 (inactive) in [2]; 0.525 (inactive) in [3]; 0.204 (inactive) in [4]; -0.927 (inactive) in assay [5]; -1.16 (inactive) in assay [11]; 0.492 (inactive) in assay [13]. Moreover, the z-score in assay [14] is 0.585 (inactive); in assay [15] it was 0.483 (inactive); in assay [16], 0.741 (inactive); in [17] it was 0.0869; in [18], -0.356 (inactive); in assay [19], -0.976 (inactive). Moreover, in assay [20], the z-score is -2.94.

Consider `CCCC=C(CCC)[C@@H](NP(=O)(c1ccccc1)c1ccccc1)c1ccccc1`, for which the composite z-score in assay [1] was -0.0444; in [6] it was 0.821; in assay [7], -0.168; with Torsin-1A (Homo sapiens) [8], 0.364; in the assay with Torsin-1A (Homo sapiens) [9], 0.368; in assay [10] it was -0.0623. Moreover, the composite z-score in [12] was 0.547. Also, the z-score is -0.411 (inactive) in assay [2]; 0.168 (inactive) in assay [3]; 0.201 (inactive) in assay [4]; 0.89 (inactive) in [5]; -1.19 (inactive) in [11]; 4.03 (inactive) in assay [13]. In addition, the z-score in [14] is 0.584 (inactive); in [15] it was 0.689 (inactive); in assay [16], 0.249 (inactive); in assay [17], 1.02; in assay [18], -1.7 (inactive); in assay [19], -0.617 (inactive). The z-score in [20] came to 0.842.

For `COC(=O)[C@@]1(Cc2ccccc2)[C@H]2c3cc(C(=O)N(C)C)n(C)c3C[C@H]2CN1C(=O)c1ccccc1`, the composite z-score in assay [1] was 0.253; in [6] it was 1.78; in assay [7], 0.0091; with Torsin-1A (Homo sapiens) [8], 0.0264; with Torsin-1A (Homo sapiens) [9], 1.51; in assay [10], -0.916. In addition, the composite z-score in [12] came to 0.113. Further, the z-score in assay [2] is -0.782 (inactive); in [3], 0.323 (inactive); in [4], 0.194 (inactive); in assay [5], 0.189 (inactive); in [11] it was -0.741 (inactive); in assay [13], 1.24 (inactive). Further, the z-score in [14] was 0.373 (inactive); in assay [15] it was 0.747 (inactive); in [16], 0.617 (inactive); in assay [17], 0.553; in [18], 0.294 (inactive); in [19], -0.0833 (inactive). The z-score in assay [20] is -2.5.
